Assay outcomes (PubChem BioAssay)
Rows were chosen to be rich in hits. Some 1.1% of all compounds tested hit in one or more screens of this group.
MEP2 TOR yeast – alters MEP2-GFP fluorescence in TOR pathway yeast screen; S. cerevisiae MEP2-GFP strain, flow cytometry GFP, 3 h; 100% = DMSO control level; GFP response vs DMSO, % at 10 µM; AID 2016; hit rate 0.51% among 330,000;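 active = GFP response versus DMSO above a set limit, roughly screen mean plus 3 SD, cut at about 180% in these data; inconclusive = fewer than 70 cells counted for a yeast strain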;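 note: median GFP fluorescence of the barcode-gated MEP2-GFP cells per well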
LAP4-GFP MLPCN – yeast TOR pathway LAP4-GFP modulation; S. cerevisiae LAP4-GFP multiplex, flow cytometry GFP, 3 h; median GFP as percent of DMSO wells; GFP response vs DMSO, % at 10 µM; hit rate 0.34% among 320,000; AID 2023;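 active = GFP response vs DMSO above a set limit, about the screen mean plus 3 SD, cut at about 150% in these data; inconclusive = under 70 cell events counted for the yeast strain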
CIT2-GFP yeast – yeast TOR pathway CIT2-GFP modulation; S. cerevisiae CIT2-GFP strain, flow cytometry, 3 h; 100 means same as DMSO wells; GFP response vs DMSO, % at 10 µM; hit rate 0.065% among 320,000; AID 2029;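 active = GFP response relative to DMSO above a set limit, near the screen mean plus 3 SD, cut at about 150% in these data; inconclusive = Fewer than 70 cells measured for a yeast strain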;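 note: ratio of well median GFP fluorescence to mean of DMSO wells on the plate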
AGP1-GFP MLPCN – alters AGP1-GFP fluorescence in TOR pathway yeast screen. S. cerevisiae AGP1-GFP multiplex flow cytometry, 3 h; GFP as percent of DMSO wells. GFP response vs DMSO, % at 10 µM. hit rate 0.02% among 320,000;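 active = GFP response relative to DMSO above a set limit, near screen average plus 3 SD, cut at about 150% in these data; inconclusive = fewer than 70 cells counted for the yeast strain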;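 note: median GFP channel fluorescence of the gated AGP1 strain per well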
RPL19A-GFP yeast – modulators of TOR pathway RPL19A-GFP in S. cerevisiae. hit rate 0.3% among 330,000. percent response vs DMSO, % at 10 µM. S. cerevisiae RPL19A-GFP strain, flow cytometry, 3 h; active compounds read low;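 active = percent response vs DMSO below 50%; inconclusive = fewer than 70 events counted for the yeast strain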;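 note: median channel GFP fluorescence of the barcoded RPL19A-GFP strain; ratio of sample median GFP to plate DMSO average so 100% = DMSO; lower means less RPL19A-GFP as with rapamycin TOR inhibition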
VLA-4 inh – inhibition in a human VLA-4 binding assay | P13612 | VLA-4 expressing cells, ligand binding flow cytometry | inhibition, % (about 7 µM as worked out from the volumes in the protocol) | hit rate 0.2% among 330,000; in the data active = inhibition above about 50%
Target sequence (P13612 whole entry, looked up): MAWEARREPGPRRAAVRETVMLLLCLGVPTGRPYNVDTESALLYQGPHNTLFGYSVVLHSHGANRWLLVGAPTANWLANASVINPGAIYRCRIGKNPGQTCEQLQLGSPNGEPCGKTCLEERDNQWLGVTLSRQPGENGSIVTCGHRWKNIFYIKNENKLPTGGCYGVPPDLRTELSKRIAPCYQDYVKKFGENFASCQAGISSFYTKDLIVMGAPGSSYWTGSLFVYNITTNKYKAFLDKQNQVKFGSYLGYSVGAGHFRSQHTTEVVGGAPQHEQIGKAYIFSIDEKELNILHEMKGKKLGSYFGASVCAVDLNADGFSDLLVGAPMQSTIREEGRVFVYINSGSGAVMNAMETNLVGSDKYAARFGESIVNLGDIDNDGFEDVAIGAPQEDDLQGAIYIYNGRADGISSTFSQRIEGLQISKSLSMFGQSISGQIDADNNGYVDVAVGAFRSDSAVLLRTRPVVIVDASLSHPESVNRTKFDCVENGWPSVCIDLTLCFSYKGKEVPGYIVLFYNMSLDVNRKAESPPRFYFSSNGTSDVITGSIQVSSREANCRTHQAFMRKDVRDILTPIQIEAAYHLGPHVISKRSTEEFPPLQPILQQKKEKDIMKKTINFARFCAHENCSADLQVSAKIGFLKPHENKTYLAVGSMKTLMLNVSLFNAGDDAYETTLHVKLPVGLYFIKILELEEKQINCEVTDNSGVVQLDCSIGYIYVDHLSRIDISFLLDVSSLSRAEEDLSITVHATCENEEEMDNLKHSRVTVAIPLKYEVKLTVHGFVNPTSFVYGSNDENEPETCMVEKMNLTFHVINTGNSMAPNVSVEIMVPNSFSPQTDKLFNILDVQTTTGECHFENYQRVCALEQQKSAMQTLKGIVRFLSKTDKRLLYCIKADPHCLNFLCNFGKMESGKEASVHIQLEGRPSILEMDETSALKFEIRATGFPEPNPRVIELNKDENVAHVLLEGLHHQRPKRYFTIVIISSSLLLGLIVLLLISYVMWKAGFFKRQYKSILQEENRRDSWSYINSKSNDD
Active calls of the source: *; ? = inconclusive; / = no result given; [ ] = another dose, or the depositor's remark.

SMILES	MEP2 TOR yeast	LAP4-GFP MLPCN	CIT2-GFP yeast	AGP1-GFP MLPCN	RPL19A-GFP yeast	VLA-4 inh
COP(=S)(OC)SCN1C(=O)c2ccccc2C1=O	?	?	?	?	31.2*[may fluoresce violet]	4.1
CCC1C2CC3C4N(C)c5ccccc5C45CC(C2C5O)N3[C@@H]1O (stereo not given in full)	103.0	97.3	103.0	101.2	106.7	9.2
CC1CCCN(C(=O)CN2C3CCC2CC(O)(c2ccc(F)cc2)C3)C1 (stereo not given)	97.2	96.9	93.2	99.0	98.0	17.6
COc1ccc(CCNC(=O)c2c(N)n(CCN3CCOCC3)c3nc4ccccc4nc23)cc1	561.6*[may fluoresce violet]	107.3	?	?	17.4*[may fluoresce violet]	10.5
COc1ccc(C(c2ccc(OC)cc2)C(Cl)(Cl)Cl)cc1	97.0	109.8	98.0	104.7	98.6	13.3
Cn1cccc1C1CCCN1CC(=O)Nc1ccc(C#N)c(Cl)c1 (stereo not given)	101.2	92.5	100.0	100.7	99.1	-6.1
O=C(O)Cn1cc(/C=C2\C(=O)NC(=O)N(c3ccc(Br)cc3)C2=O)c2ccccc21	105.0	108.8	95.1	94.2	102.4	2.1
CCCCn1c(O)c(C=NCCN2CCCCC2)c(=O)[nH]c1=O	218.5*[may fluoresce violet]	72.0	?	26.4	64.2	7.8
CC[C@H]1C2C[C@H]3[C@@H]4N(C)c5ccccc5C45C[C@H](C2[C@H]5O)N3[C@@H]1O (stereo not given in full)	389.3*[may fluoresce violet]	107.3	?	?	36.8*[may fluoresce violet]	-19.2
CN(C)[C@@H]1C(=O)C(C(N)=O)=C(O)[C@@]2(O)C(=O)C3=C(O)c4c(O)cccc4[C@@](C)(O)C3[C@H](O)C12 (stereo not given in full)	102.9	128.0	80.2	88.7	100.5	4.2
O=c1ccc2cc(O[C@@H]3O[C@@H](CO)[C@H](O)[C@@H](O)[C@@H]3O)c(O)cc2o1	840.1*[may fluoresce violet]	121.4	?	?	34.0*[may fluoresce violet]	9.9
CCN1C(=O)NC(=O)/C(=C\c2cn(CC(=O)N3CCCCC3)c3ccccc23)C1=O	105.6	102.6	110.3	100.1	105.2	18.4
Cc1ccc(N2C(=O)NC(=O)/C(=C\c3cn(CC(=O)O)c4ccccc34)C2=O)cc1	100.9	95.7	107.3	161.1*	103.8	-5.8
Cc1ccc(N2C(=O)CC(=O)NC2=O)cc1Cl	104.7	89.4	102.5	94.5	101.7	5.9
COc1ccc2c3c([nH]c2c1)C(C)NCC3 (stereo not given)	304.7*[may fluoresce violet]	105.7	?	20.8	101.0	-30.0
CC(C)Oc1cccc(C(=O)C2CCCN(Cc3ccon3)C2)c1 (stereo not given)	100.9	95.3	99.6	96.7	102.1	5.6
CCN1C(=O)NC(=O)/C(=C\c2cn(CC(=O)N3CCCC3)c3ccccc23)C1=O	181.4*	121.5	101.2	100.6	132.1	11.3
CCCC(=O)c1cc(CP(=O)(OCC)OCC)oc1C	?	/	/	/	42.0*[may fluoresce violet]	-1.8
CNCCc1c[nH]c2ccccc12	95.5	460.2*[may fluoresce red]	81.2	79.8	?	-26.9
O=C1NC(=O)C(=Cc2ccc(OCC(=O)N3CCOCC3)cc2)C(=O)N1	112.8	81.0	110.1	91.4	105.3	7.2
COc1ccc2[nH]c3c(c2c1)CCNC3C (stereo not given)	107.7	98.0	108.9	99.2	103.6	4.5
COC(=O)C1=C(c2cc3ccccc3s2)C[C@@H]2CC[C@H]1N2C	110.1	102.8	97.9	98.5	97.8	18.6
COc1ccc2c(c1)c(C(=O)C(C)N1CCCCC1)c(C)n2C (stereo not given)	492.6*[may fluoresce violet]	84.2	?	?	17.4*[may fluoresce violet]	10.0
O=C1NC(=O)N(c2ccccc2)C(=O)/C1=C\C=C\c1ccccc1	398.3*[may fluoresce violet]	61.2	?	?	42.1*[may fluoresce violet]	15.8
Fc1c(F)c(F)c(N2CCNCC2)c(F)c1F	99.6	100.8	98.7	100.9	98.3	11.3
O=C(COC(=O)Cc1ccccc1)Nc1ccc(Cl)cn1	110.5	110.4	98.1	110.6	100.5	3.1
